Laboratory results reported in PubChem BioAssay (NCATS).
“And” between values parts separate entries of the source, which are not always exact repeats. Equal entries are not always repeated. Records with an inconclusive call do not appear. A number with no mark means an inactive call. The source made the active and inactive calls. The call rests on the fitted dose curve; in most records, active means well fitted cell-killing curve with a large enough effect; inconclusive means small, poorly fitted or top-dose-only effect, or effect the other way; inactive means flat fitted curve, though single readings scatter.
Potency means the concentration at half of the fitted maximal effect.

Experiment: qHTS for Inhibitors of Ubiquitin-specific Protease USP2a Using CHOP2 as the Reporter: Cytotox Assay (AID 652170); further: nearly all actives have a fitted effect of over 70% in size
Conditions: HCT116 viability, CellTiter-Glo luminescence, 72 h; series mostly up to 46.1 µM; activity change, negative = cytotoxicity: at the top concentration
Description: Homeostasis of cellular proteins is maintained through a combination of synthesis and degradation. The pathway that accounts for the majority of protein degradation is the ubiquitin-proteasomal pathway. Ubiquitin (Ub) is highly conserved in all cells and the generation of a multi-Ub chain typically targets proteins for degradation by the proteasome. However, ubiquitination is highly reversible and dynamic. Deubiquitination, the reverse process, is catalyzed through the action of enzymes referred to as isopeptidases or deubiquitinating enzymes (DUBs). This group of enzymes is collectively responsible for maintaining adequate pools of free ubiquitin and regulating the ubiquitination status of cellular proteins. The class of DUBs referred to as the ubiquitin-specific proteases (USP) family functions endoproteolytically to cleave Ub chains from a wide range of protein substrates. USP2a deubiquitinates fatty acid synthase (FASN) which has recently been identified as an emerging oncology target. To identify inhibitors of USP2a a cell-free qHTS assay was employed. Confirmed qHTS active compounds were tested for cytoxicity in HCT116 cells (human colon cancer cells) using the Cell Titer Glo luciferase-coupled ATP detection system from Promega. This assays monitors cell proliferation by quantitating the amount of ATP present by luciferase, which in the presence of ATP converts […]. A compound that inhibits cell proliferation would result in a decrease in luminescence. The data were normalized to control columns representing maximum signal (cells with DMSO) and background (no cells with DMSO). The cells were cultured in DMEM with 10% FBS and plated in white solid-bottom tissue-culture treated plates. NIH Molecular Libraries Probe Centers Network [MLPCN] NIH Chemical Genomics Center [NCGC] MLSCN Grant: MH079852 PI Name: Benjamin Nicholson, Progenra Inc, Malvern, PA
5 uL of HCT116 (600 cells/well) were plated into a 1536 well plate and then incubated for 6 hr at 37 deg C, 5% CO2. Compounds are added through pinning before the plate is incubated for 72 hr at 37 deg C, 5% CO2. Then, 3 uL of Cell Titer Glo is added, the plate is left at RT for 10 min, before luminescence is detected using the ViewLux.
For `Cc1ccc(S(=O)(=O)Nc2cc(C(=O)Nc3nc(-c4ccccc4)cs3)ccc2Cl)cc1`, the “activity change, negative = cytotoxicity” value was -13.8%.
In the case of `O=c1[nH]c(CN2CCOCC2)nc2sc3c(c12)CCCC3`, the “activity change, negative = cytotoxicity” value is reported as 14.9%.
For `Cc1ccc(S(=O)(=O)Nc2cccc(C(=O)Nc3nc(-c4ccccc4)cs3)c2Cl)cc1`, the Potency was 11.8 µM (active).
In the case of `Cc1ccc([S+](=O)([O-])n2cc(Cc3ccc(-c4ccccc4)cc3)c3ccccc32)cc1`, the “activity change, negative = cytotoxicity” value is reported as -2.29%.
For `Cc1ccc(S(=O)(=O)Nc2cc(F)ccc2C(=O)Nc2nc(-c3ccccc3)cs2)cc1`, the Potency was 3.32 µM (active).
With `Cc1ccc(S(=O)(=O)Nc2ccccc2C(=O)Nc2nc(-c3ccccc3)cs2)cc1` the Potency was 14.8 µM (active) and 11.8 µM (active).
For `O=C(Nc1ccc([S+](=O)([O-])Nc2nccs2)cc1)c1ncn[nH]1`, the “activity change, negative = cytotoxicity” value was -18%.
With `Cc1ccc(S(=O)(=O)n2cc(C(=O)Nc3nc(-c4ccccc4)cs3)c3ccccc32)cc1` the “activity change, negative = cytotoxicity” value was -24.7%.
For `Cc1ccc(-c2cc(C(=O)Nc3ccccc3)c3ccccc3n2)cc1C`, the “activity change, negative = cytotoxicity” value was -10.5%.
With `O=C(Nc1ccc(S(=O)(=O)Nc2nc(-c3ccccc3)cs2)cc1)c1ccc2ccccc2c1` the “activity change, negative = cytotoxicity” value was 2.6%.
With `CCCCc1ccc(C(=O)Nc2ccc(S(=O)(=O)Nc3nccs3)cc2)cc1` the “activity change, negative = cytotoxicity” value was -5.69%.
In the case of `N#Cc1ccc(N[S+](=O)([O-])c2ccc(Nc3nc(-c4ccccc4)cs3)cc2)cc1`, the “activity change, negative = cytotoxicity” value is reported as 11.4%.
In the case of `CC(C)(C)C1CCC(C(=O)Nc2ccc(S(=O)(=O)Nc3nccs3)cc2)CC1` (stereo not given), the “activity change, negative = cytotoxicity” value is reported as -22.7%.
With `Clc1nc(CN2CCOCC2)nc2sc3c(c12)CCCC3` the “activity change, negative = cytotoxicity” value was 9.39%.
With `Cc1ccc(S(=O)(=O)Nc2cnccc2C(=O)Nc2ccc(N3CCOCC3)cc2)cc1` the “activity change, negative = cytotoxicity” value was 5.56%.
With `Cc1ccc([S+](=O)([O-])n2cc(-c3ccc(-c4ccccc4)cc3)c3ccccc32)cc1` the “activity change, negative = cytotoxicity” value was 8.59%.
For `Cc1ccc(S(=O)(=O)Nc2ccccc2C(=O)Nc2ccc(-c3ccccc3)nc2)cc1`, the Potency was 20.9 µM (active).
With `O=C(Nc1ccc(S(=O)(=O)Nc2nccs2)cc1)c1cccnc1` the “activity change, negative = cytotoxicity” value was 19.2%.
In the case of `O=C1CC(c2ccccc2)Cc2[nH]c(=O)c(-c3nc(-c4ccc(F)cc4)cs3)cc21` (stereo not given), the Potency is reported as 4.18 µM (active).
With `Cc1ccc(S(=O)(=O)n2cc(C(=O)Nc3ccc(-c4ccccc4)cc3)c3ccccc32)cc1` the “activity change, negative = cytotoxicity” value was -12.6%.
For `Cc1ccc(-c2cc(C(=O)N(C)c3ccccc3)c3ccccc3n2)cc1C`, the “activity change, negative = cytotoxicity” value was -2.35%.
For `Cc1ccc(S(=O)(=O)Nc2ccc(Br)cc2C(=O)Nc2nc(-c3ccccc3)cs2)cc1`, the Potency was 4.69 µM (active).
For `COc1cc(NS(=O)(=O)c2ccc(C)cc2)c(C(=O)Nc2nc(-c3ccccc3)cs2)cc1OC`, the “activity change, negative = cytotoxicity” value was 1.75%.
With `O=C(Nc1nc(-c2ccccc2)cs1)c1ccncc1NS(=O)(=O)c1cccc2cccnc12` the “activity change, negative = cytotoxicity” value was -13.3%.
In the case of `Cc1ccc(-c2cc(C(=O)Nc3ccc(C(=O)O)cc3)c3ccccc3n2)cc1C`, the “activity change, negative = cytotoxicity” value is reported as 5.43%.
For `N#Cc1ccc(NS(=O)(=O)c2ccc(NC(=O)Cc3ccc(Cl)c(Cl)c3)cc2)cc1`, the “activity change, negative = cytotoxicity” value was 6.58%.
With `Cc1cccc2c(C(=O)O)cc(Cl)nc12` the “activity change, negative = cytotoxicity” value was 30.1%.
In the case of `Cc1ccc(C(=O)[C@H]2CC[C@@H](C(=O)Nc3ccc(S(=O)(=O)Nc4nccs4)cc3)C2)cc1C`, the “activity change, negative = cytotoxicity” value is reported as -12.7%.
For `O=C(Nc1ccc([S+](=O)([O-])Nc2nccs2)cc1)c1ccccn1`, the “activity change, negative = cytotoxicity” value was -7.26%.
In the case of `COc1ccc(NC(=O)c2cc(-c3ccc(C)c(C)c3)nc3ccccc23)cc1`, the “activity change, negative = cytotoxicity” value is reported as 11.9%.
For `Cc1ccc(-c2cc(C(=O)N3CCCCC3)c3ccccc3n2)cc1C`, the “activity change, negative = cytotoxicity” value was -10.5%.
In the case of `Cc1ccc(S(=O)(=O)Nc2cccnc2C(=O)Nc2nc(-c3ccccc3)cs2)cc1`, the Potency is reported as 14.8 µM (active).
For `CC1CC1C(=O)Nc1ccc([S+](=O)([O-])Nc2nccs2)cc1` (stereo not given), the “activity change, negative = cytotoxicity” value was -3.34%.
With `CCS(=O)(=O)N1CCC(C(=O)Nc2ccc(S(=O)(=O)Nc3nccs3)cc2)CC1` the “activity change, negative = cytotoxicity” value was -0.738%.
In the case of `N#Cc1ccc(NS(=O)(=O)c2ccc(NC(=O)Cc3ccc(F)c(Cl)c3)cc2)cc1`, the “activity change, negative = cytotoxicity” value is reported as 18.9%.
For `COc1ccc(OC)c(C(=O)Nc2nc(-c3ccccc3)cs2)c1`, the “activity change, negative = cytotoxicity” value was 2.09%.
For `CCOC(=O)C1CCC(C(=O)Nc2ccc([S+](=O)([O-])Nc3nccs3)cc2)CC1` (stereo not given), the “activity change, negative = cytotoxicity” value was 2.41%.
With `Cc1ccc(S(=O)(=O)Nc2cnccc2C(=O)Nc2ccc(-n3cncn3)cc2)cc1` the “activity change, negative = cytotoxicity” value was 18.3%.
With `O=c1[nH]c(CN2CCOCC2)nc2sc3c(c12)CCC3` the “activity change, negative = cytotoxicity” value was 9.75%.
With `COc1ccccc1NC(=O)c1cc(-c2ccc(C)c(C)c2)nc2ccccc12` the “activity change, negative = cytotoxicity” value was -5.2%.
